Assay results as given in the supplement of paper PMC11732987, “Enantioselective OTUD7B fragment discovery through chemoproteomics screening and high-throughput optimisation” (Communications Chemistry, 2025).
Values without a mark were called inactive.

Tests used:
Test in all cases: log2 ratio of Biotin-Ahx-Ub-VS probe labelling (compound/DMSO); higher = less target engagement, active = hit call of the paper (q ≤ 0.05, log2 ratio ≤ -1)
Conditions in all cases: treatment time: 3 h
[1] = compound: CN(Cc1cccc(Br)c1)C(=O)CCl
Method in brief: (§1)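 HEK293T lysate (495 µg per sample, in Tris/CHAPS/IGEPAL buffer with protease inhibitors) was treated in triplicate with compound at 50 or 200 µM or with DMSO for 3 h. It was then treated with Biotin-Ahx-Ub-VS (0.5 µM final) for 1 h. Labelled DUBs were NeutrAvidin-enriched, digested with LysC and trypsin, and run by diaPASEF LC-MS/MS. Median-normalised label-free quantities gave average log2 ratios compound/DMSO by unpaired t-test, using proteins with ≥2 unique peptides.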

[2] = compound: CN(Cc1cccc(OCc2ccccc2C)c1)C(=O)CCl
Method in brief: as §1

[3] = compound: CN(Cc1ccccc1)C(=O)CCl
Method in brief: as §1

[4] = compound: COc1ccc(CN(C)C(=O)CCl)cc1
Method in brief: as §1

[5] = compound: COc1cccc(CN(CCCc2ccccc2)C(=O)CCl)c1
Method in brief: as §1

[6] = compound: ClCC(=O)N1CCc2cc(Cl)c(Cl)cc2C1
Method in brief: as §1

[7] = compound: ClCC(=O)N1CCc2nc(ncc2C1)-c1ccccc1
Method in brief: as §1

[8] = compound: ClCC(=O)N1CCc2nocc2C1
Method in brief: as §1

[9] = compound: ClCC(=O)N1CCc2scc(Br)c2C1
Method in brief: as §1

[10] = compound: ClCC(=O)NC(C1CCCC1)c1cccs1
Method in brief: as §1

[11] = compound: ClCC(=O)NC1CCCc2ccccc12
Method in brief: as §1

[12] = compound: ClCC(=O)NC1CCOc2ccc(Cl)cc12
Method in brief: as §1

[13] = compound: ClCC(=O)NC1CCSc2ccccc12
Method in brief: as §1

[14] = compound: ClCC(=O)N[C@H]1CCCc2ccccc12
Method in brief: as §1

[15] = compound: Fc1ccc(N2CCN(c3nc4c(CN(C(CCl)=O)CC4)cn3)CC2)cc1.Cl.Cl
Method in brief: as §1

UniProt Q5T2D3, sequence (Q5T2D3 whole entry): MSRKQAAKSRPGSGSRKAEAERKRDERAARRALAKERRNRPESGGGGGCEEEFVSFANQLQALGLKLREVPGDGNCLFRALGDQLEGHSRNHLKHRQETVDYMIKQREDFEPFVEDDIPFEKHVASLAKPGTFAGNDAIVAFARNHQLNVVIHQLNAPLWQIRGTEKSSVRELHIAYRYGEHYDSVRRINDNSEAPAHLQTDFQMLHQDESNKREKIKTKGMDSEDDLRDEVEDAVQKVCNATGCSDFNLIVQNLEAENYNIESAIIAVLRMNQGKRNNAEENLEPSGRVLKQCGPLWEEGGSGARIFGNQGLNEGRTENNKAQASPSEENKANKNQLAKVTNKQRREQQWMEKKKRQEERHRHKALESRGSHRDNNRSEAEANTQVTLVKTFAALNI
UniProt Q93009, sequence (Q93009 whole entry, looked up): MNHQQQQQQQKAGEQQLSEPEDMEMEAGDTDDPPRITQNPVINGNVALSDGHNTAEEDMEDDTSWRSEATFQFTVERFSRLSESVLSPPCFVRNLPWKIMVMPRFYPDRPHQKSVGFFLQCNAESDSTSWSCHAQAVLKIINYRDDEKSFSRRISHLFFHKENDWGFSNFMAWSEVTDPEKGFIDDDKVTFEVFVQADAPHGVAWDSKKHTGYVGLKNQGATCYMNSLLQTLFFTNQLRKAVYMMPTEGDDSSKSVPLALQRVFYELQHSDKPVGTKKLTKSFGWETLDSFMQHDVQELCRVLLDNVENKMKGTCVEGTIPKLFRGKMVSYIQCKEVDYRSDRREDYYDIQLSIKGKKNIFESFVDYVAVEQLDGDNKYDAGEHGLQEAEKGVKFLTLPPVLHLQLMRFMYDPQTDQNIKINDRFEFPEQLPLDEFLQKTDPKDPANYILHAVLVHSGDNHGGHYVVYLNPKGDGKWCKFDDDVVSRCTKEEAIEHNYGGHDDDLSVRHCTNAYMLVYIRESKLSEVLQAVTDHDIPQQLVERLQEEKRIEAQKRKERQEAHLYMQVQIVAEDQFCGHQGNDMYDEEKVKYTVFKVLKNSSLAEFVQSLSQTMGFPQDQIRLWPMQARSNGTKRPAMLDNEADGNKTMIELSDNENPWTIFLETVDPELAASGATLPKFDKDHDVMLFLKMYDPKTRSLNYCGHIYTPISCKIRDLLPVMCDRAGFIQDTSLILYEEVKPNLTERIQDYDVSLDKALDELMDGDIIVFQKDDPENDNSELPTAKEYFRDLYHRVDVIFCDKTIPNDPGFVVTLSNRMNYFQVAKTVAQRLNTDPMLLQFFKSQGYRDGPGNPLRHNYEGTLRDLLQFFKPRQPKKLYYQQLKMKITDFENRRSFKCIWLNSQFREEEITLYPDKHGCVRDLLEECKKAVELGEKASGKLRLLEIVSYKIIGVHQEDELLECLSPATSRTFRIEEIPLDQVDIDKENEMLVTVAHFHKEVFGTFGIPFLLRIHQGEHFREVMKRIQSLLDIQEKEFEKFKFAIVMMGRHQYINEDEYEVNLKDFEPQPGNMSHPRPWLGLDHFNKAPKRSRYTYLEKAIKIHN
UniProt Q4G0A6, sequence (Q4G0A6 whole entry): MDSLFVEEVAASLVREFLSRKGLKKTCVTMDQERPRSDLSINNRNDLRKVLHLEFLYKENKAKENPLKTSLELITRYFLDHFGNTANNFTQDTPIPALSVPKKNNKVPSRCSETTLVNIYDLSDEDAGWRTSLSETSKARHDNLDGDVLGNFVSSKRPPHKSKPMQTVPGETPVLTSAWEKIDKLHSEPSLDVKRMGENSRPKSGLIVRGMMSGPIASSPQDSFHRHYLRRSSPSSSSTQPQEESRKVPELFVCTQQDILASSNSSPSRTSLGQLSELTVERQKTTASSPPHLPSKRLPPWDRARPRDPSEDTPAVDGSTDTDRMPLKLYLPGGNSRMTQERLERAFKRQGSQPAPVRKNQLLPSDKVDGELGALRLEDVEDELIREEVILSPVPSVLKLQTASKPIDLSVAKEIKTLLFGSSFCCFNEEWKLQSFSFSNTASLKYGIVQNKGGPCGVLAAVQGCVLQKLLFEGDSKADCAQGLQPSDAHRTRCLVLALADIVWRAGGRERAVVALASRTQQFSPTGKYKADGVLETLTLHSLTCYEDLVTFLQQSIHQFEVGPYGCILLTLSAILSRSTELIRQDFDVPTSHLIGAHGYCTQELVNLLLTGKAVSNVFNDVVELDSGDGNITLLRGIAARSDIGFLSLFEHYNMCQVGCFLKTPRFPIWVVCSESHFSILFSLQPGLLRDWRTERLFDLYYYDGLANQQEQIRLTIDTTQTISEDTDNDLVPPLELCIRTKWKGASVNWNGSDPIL
UniProt Q70EL1, sequence (Q70EL1 whole entry): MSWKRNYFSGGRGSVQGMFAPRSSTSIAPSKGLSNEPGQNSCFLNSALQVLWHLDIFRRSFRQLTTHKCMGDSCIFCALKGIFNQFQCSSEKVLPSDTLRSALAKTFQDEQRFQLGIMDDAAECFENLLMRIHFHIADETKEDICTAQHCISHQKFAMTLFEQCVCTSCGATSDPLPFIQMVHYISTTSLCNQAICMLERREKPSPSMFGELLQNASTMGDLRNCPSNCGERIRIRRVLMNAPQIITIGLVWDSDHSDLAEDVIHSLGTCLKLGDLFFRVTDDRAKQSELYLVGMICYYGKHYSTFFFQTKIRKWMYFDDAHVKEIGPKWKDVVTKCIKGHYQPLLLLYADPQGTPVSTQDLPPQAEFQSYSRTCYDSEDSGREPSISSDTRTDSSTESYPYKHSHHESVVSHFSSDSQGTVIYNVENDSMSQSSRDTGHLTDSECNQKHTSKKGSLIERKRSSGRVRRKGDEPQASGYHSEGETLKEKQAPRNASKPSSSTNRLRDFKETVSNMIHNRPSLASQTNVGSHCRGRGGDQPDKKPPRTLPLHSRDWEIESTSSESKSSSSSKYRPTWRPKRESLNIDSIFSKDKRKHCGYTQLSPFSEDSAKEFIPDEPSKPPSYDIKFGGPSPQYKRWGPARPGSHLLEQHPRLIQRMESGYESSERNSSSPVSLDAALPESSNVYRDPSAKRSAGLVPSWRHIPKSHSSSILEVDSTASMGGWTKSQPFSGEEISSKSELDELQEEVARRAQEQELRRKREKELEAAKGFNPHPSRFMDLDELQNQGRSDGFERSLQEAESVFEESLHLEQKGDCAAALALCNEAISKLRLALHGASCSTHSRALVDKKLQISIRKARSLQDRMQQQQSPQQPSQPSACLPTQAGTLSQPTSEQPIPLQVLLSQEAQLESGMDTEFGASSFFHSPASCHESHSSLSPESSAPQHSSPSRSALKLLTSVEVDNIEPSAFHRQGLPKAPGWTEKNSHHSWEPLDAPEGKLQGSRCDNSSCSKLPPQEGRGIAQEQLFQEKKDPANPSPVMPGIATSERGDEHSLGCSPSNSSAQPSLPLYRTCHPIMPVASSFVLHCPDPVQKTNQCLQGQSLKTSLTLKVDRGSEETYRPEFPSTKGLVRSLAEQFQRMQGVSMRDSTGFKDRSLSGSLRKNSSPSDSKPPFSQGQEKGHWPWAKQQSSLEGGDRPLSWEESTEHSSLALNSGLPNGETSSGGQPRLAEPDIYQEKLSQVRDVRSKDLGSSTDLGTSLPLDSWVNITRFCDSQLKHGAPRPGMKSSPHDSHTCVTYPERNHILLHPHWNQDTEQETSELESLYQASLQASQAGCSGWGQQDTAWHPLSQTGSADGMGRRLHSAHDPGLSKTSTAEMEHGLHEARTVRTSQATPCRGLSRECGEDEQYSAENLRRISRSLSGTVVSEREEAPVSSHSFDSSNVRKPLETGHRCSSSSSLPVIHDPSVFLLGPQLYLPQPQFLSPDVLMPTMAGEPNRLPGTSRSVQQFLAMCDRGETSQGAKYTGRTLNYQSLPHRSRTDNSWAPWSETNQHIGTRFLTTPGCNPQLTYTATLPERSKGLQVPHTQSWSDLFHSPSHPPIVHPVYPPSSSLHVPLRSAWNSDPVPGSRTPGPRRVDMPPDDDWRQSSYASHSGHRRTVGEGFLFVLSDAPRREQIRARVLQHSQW
UniProt Q86UV5, sequence (Q86UV5 whole entry): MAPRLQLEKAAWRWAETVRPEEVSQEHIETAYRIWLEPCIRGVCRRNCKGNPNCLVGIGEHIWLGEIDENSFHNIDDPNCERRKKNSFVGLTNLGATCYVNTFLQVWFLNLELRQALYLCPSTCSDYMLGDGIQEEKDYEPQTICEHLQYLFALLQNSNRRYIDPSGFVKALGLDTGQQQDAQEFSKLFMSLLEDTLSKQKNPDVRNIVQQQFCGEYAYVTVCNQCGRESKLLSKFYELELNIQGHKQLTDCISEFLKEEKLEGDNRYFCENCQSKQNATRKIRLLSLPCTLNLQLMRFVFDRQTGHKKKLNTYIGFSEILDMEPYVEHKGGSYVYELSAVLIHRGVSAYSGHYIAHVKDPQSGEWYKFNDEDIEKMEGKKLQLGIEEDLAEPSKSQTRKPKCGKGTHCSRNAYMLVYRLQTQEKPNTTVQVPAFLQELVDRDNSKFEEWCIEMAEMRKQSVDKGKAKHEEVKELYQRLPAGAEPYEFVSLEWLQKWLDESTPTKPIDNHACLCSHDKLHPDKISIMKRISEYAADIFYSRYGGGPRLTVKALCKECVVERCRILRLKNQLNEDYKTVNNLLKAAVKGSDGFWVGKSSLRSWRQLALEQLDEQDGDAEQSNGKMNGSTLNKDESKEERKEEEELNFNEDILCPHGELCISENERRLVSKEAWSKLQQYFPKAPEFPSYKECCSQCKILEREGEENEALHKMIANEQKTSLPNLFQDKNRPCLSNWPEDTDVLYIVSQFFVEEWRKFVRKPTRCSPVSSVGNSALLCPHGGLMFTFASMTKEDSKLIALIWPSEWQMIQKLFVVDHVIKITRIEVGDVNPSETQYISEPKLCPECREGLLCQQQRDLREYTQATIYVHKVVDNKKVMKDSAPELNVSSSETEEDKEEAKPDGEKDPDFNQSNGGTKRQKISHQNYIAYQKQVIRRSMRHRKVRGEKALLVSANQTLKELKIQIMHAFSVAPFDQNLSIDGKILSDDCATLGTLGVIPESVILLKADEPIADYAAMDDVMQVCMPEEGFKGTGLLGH

Target | log2 ratio of Biotin-Ahx-Ub-VS probe labelling ([1]; compound concentration: 50uM) | log2 ratio of Biotin-Ahx-Ub-VS probe labelling ([1]; compound concentration: 200uM) | log2 ratio of Biotin-Ahx-Ub-VS probe labelling ([2]; compound concentration: 50uM) | log2 ratio of Biotin-Ahx-Ub-VS probe labelling ([2]; compound concentration: 200uM) | log2 ratio of Biotin-Ahx-Ub-VS probe labelling ([3]; compound concentration: 50uM) | log2 ratio of Biotin-Ahx-Ub-VS probe labelling ([3]; compound concentration: 200uM) | log2 ratio of Biotin-Ahx-Ub-VS probe labelling ([4]; compound concentration: 50uM) | log2 ratio of Biotin-Ahx-Ub-VS probe labelling ([4]; compound concentration: 200uM) | log2 ratio of Biotin-Ahx-Ub-VS probe labelling ([5]; compound concentration: 50uM) | log2 ratio of Biotin-Ahx-Ub-VS probe labelling ([5]; compound concentration: 200uM) | log2 ratio of Biotin-Ahx-Ub-VS probe labelling ([6]; compound concentration: 50uM) | log2 ratio of Biotin-Ahx-Ub-VS probe labelling ([6]; compound concentration: 200uM) | log2 ratio of Biotin-Ahx-Ub-VS probe labelling ([7]; compound concentration: 50uM) | log2 ratio of Biotin-Ahx-Ub-VS probe labelling ([7]; compound concentration: 200uM) | log2 ratio of Biotin-Ahx-Ub-VS probe labelling ([8]; compound concentration: 50uM) | log2 ratio of Biotin-Ahx-Ub-VS probe labelling ([8]; compound concentration: 200uM) | log2 ratio of Biotin-Ahx-Ub-VS probe labelling ([9]; compound concentration: 50uM) | log2 ratio of Biotin-Ahx-Ub-VS probe labelling ([9]; compound concentration: 200uM) | log2 ratio of Biotin-Ahx-Ub-VS probe labelling ([10]; compound concentration: 50uM) | log2 ratio of Biotin-Ahx-Ub-VS probe labelling ([10]; compound concentration: 200uM) | log2 ratio of Biotin-Ahx-Ub-VS probe labelling ([11]; compound concentration: 50uM) | log2 ratio of Biotin-Ahx-Ub-VS probe labelling ([11]; compound concentration: 200uM) | log2 ratio of Biotin-Ahx-Ub-VS probe labelling ([12]; compound concentration: 50uM) | log2 ratio of Biotin-Ahx-Ub-VS probe labelling ([12]; compound concentration: 200uM) | log2 ratio of Biotin-Ahx-Ub-VS probe labelling ([13]; compound concentration: 50uM) | log2 ratio of Biotin-Ahx-Ub-VS probe labelling ([13]; compound concentration: 200uM) | log2 ratio of Biotin-Ahx-Ub-VS probe labelling ([14]; compound concentration: 50uM) | log2 ratio of Biotin-Ahx-Ub-VS probe labelling ([14]; compound concentration: 200uM) | log2 ratio of Biotin-Ahx-Ub-VS probe labelling ([15]; compound concentration: 50uM) | log2 ratio of Biotin-Ahx-Ub-VS probe labelling ([15]; compound concentration: 200uM)
UniProt Q5T2D3 | 0.00241 | -0.212 | -0.549 | -0.332 | -0.381 | -0.198 | -0.229 | 0.0599 | -0.157 | -0.202 | 0.0943 | -0.112 | 0.0194 | -0.186 | -0.173 | -0.329 | -0.0373 | 0.0195 | -0.0592 | -0.12 | -0.177 | 0.0818 | -0.361 | -0.177 | -0.0329 | -0.156 | -0.0344 | -0.199 | -0.00755 | -0.416
MINDY4 (UniProt Q4G0A6) | 0.681 | -1.19 (active) | 0.702 | 0.585 | 0.106 | -0.273 | 0.675 | 0.712 | 0.722 | 0.797 | 0.706 | 0.819 | 0.669 | 0.652 | 0.0993 | 0.614 | 0.589 | 0.525 | 0.738 | 0.487 | 0.639 | -0.0583 | -0.0698 | 0.0712 | 0.832 | -0.691 | 0.216 | 0.204 | 0.258 | 0.516
USP12 (UniProt O75317) | -0.144 | -0.188 | -0.484 | -0.602 | -0.0519 | -0.89 | -0.0378 | -0.439 | -0.477 | -0.852 | -0.202 | -2.18 (active) | 0.154 | -0.813 | -0.195 | -0.415 | 0.0837 | -0.475 | 0.0281 | -0.0926 | -0.289 | -0.199 | -0.354 | -0.202 | -0.191 | -0.363 | -0.253 | -0.148 | -0.289 | -1.16 (active)
USP48 (UniProt Q86UV5) | -0.101 | -0.603 | -0.235 | -0.552 | -0.0688 | -0.18 | -0.0647 | -0.237 | -0.0292 | -0.259 | -0.214 | -0.0205 | -0.173 | -0.226 | -0.112 | -0.324 | -0.161 | -0.327 | -0.234 | -0.00963 | 0.13 | 0.0439 | -0.0252 | -0.167 | 0.207 | -0.0233 | -0.00252 | -0.144 | -0.0747 | -0.125
PRPF8 (UniProt Q6P2Q9) | -0.00418 | 0.0824 | -0.075 | 0.0126 | -0.0842 | 0.108 | 0.0375 | 0.065 | 0.00751 | 0.0603 | 0.0965 | 0.0914 | 0.046 | 0.0608 | -0.0702 | 0.00362 | -0.00317 | 0.0413 | 0.122 | -0.028 | -0.0294 | -0.0682 | -0.217 | -0.0207 | 0.0298 | -0.0215 | 0.0787 | -0.0553 | -0.0417 | -0.137
USP5 (UniProt P45974) | 0.304 | 0.538 | -0.113 | -0.0873 | -0.0827 | -0.00169 | -0.0203 | 0.204 | 0.212 | 0.11 | 0.412 | -0.121 | 0.389 | 0.254 | 0.00846 | 0.00188 | 0.214 | 0.0804 | 0.00222 | -0.112 | 0.0451 | 0.134 | 0.0362 | -0.0604 | 0.236 | -0.0467 | 0.0744 | -0.095 | 0.22 | -0.287
USP39 (UniProt Q53GS9) | 0.105 | -0.535 | -0.137 | 0.0162 | -0.0746 | 0.0651 | 0.011 | -0.086 | 0.17 | 0.063 | 0.017 | -0.298 | 0.044 | 0.117 | -0.102 | -0.0827 | -0.0611 | -0.272 | 0.165 | 0.014 | -0.167 | -0.109 | -0.269 | -0.2 | -0.0242 | -0.138 | 0.0198 | -0.0406 | 0.0915 | -0.109
OTUD7B (UniProt Q6GQQ9) | -0.428 | -1.07 (active) | -0.878 | -2.2 (active) | -0.664 | -1.45 (active) | -0.435 | -0.811 | -0.145 | -0.385 | -0.244 | -1.67 (active) | -0.213 | -1.67 (active) | -1.21 (active) | -3.03 (active) | -0.654 | -2.61 (active) | -0.987 | -2.95 (active) | -4.5 (active) | -5.65 (active) | -2.75 (active) | -5.2 (active) | -3.62 (active) | -5.08 (active) | -5.19 (active) | -5.13 (active) | -0.187 | -1.57 (active)
USP7 (UniProt Q93009) | -0.88 | -1.84 (active) | -0.769 | -1.62 (active) | -0.517 | -1.2 (active) | -0.358 | -1.04 (active) | -0.387 | -1.22 (active) | -1.57 (active) | -2.52 (active) | -0.461 | -1.58 (active) | -0.316 | -0.618 | -0.698 | -2.08 (active) | 0.0363 | -0.1 | -0.0886 | -0.205 | -0.182 | -0.301 | 0.0569 | -0.25 | 0.0324 | -0.432 | -0.507 | -1.83 (active)
USP54 (UniProt Q70EL1) | 0.085 | -0.845 | -1.29 (active) | -0.985 | -0.885 | -0.551 | -0.773 | -2.33 (active) | -0.358 | -2.68 (active) | -0.895 | -2.65 (active) | -0.823 | -2.39 (active) | -0.519 | -1.77 (active) | -0.124 | -2.07 (active) | 0.0591 | 0.198 | -0.548 | 0.0905 | 0.326 | 0.176 | 0.0467 | 0.0947 | -1.58 (active) | -0.206 | -0.663 | 0.547
